Measurements taken from PubChem BioAssay (NCI).
Where “and” joins values, the source holds several entries; their conditions need not be identical. Identical values can stand only once. This is part of a sample that, as a whole, favours compounds with a hit. Of some 83,000 tested, about 20% had one in any assay.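 Values shown are percent growth following 48 h exposure of cells in 96-well plates to a single concentration of compound; below 10 was considered active.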 Calls of active or inactive are those of the source.

How the values were obtained:
Assay in all cases: NCI-60 one-dose screen, 48 h (100 = growth as untreated, 0 = no growth, -100 = all killed)
Conditions in all cases: 10 µM
[1] = tested on: T-47D breast
[2] = tested on: BT-549 breast
[3] = tested on: MDA-MB-435 melanoma
[4] = tested on: SW-620 colon
[5] = tested on: MCF7 breast
[6] = tested on: HCT-116 colon
[7] = tested on: HCC-2998 colon
[8] = tested on: MDA-MB-468 breast
[9] = tested on: KM12 colon

Measured: growth

COC1=C[C@@]23CCC(=O)N2CCc2cc4c(cc2[C@H]3[C@H]1OC(=O)C(C)(C)O)OCO4
inactive: [1] 91.6% | [2] 98.9% | [3] 98.4% | [4] 105% | [5] 92.7% | [6] 101% | [7] 103% | [8] 91.5%

O=C(CSc1ccc(-c2ccc(Cl)cc2)nn1)Nc1ccc(Cl)c(C(F)(F)F)c1
inactive: [1] 58.3% | [2] 74.6% | [5] 31.5% | [6] 50.7% | [7] 69.5% | [9] 43.3% | [8] 16.5%
active: [3] 0.967%

CCN(CC)CCOc1ccc(C(=C(C)c2ccccc2)c2ccc(OCCN(CC)CC)cc2)cc1
active: [1] -85.3% | [3] -83% | [5] -61.8% | [6] 6.73% | [7] -5.25% | [9] 0.838% | [8] -18.5%
inactive: [2] 50.4%

O=C(CSc1nnc(-c2c[nH]c3ccccc23)n1-c1ccccc1)Nc1ccc(C(=O)/C=C/c2ccc(Br)cc2)cc1
active: [6] -32.4%
inactive: [1] 57.9% | [2] 87.4% | [3] 85.8% | [5] 25.3% | [7] 94.4% | [9] 72% | [8] 71.1%

Brc1ccc(/C=C/c2n(Cc3ccc4ccccc4c3)c3ccccc3[n+]2Cc2ccc3ccccc3c2)cc1
active: [1] -58.1% | [2] -56.6% | [3] -94% | [5] -65.7% | [6] -86.5% | [7] -98% | [9] -40.7% | [8] -88.7%

COc1cc(/C=C/C(=O)c2ccc(S(=O)(=O)NCCNc3nc(Nc4ccc(F)cc4)nc(N(C)C)n3)cc2)cc(OC)c1OC
inactive: [1] 26.2%
active: [2] -9.95% | [3] -24.8% | [5] -76.1% | [6] -69.6% | [7] -99% | [9] -81.1% | [8] -50.5%

CN(C(=O)c1ccc(C(C)(C)C)cc1)c1sc2c(c1C#N)CCC(=O)C2
inactive: [3] 14.7% | [5] 25.7%
active: [1] -40.3% | [2] -27.7% | [6] -9.14% | [7] -4.22% | [8] -41.4%

COc1cc2c3c(n(CCCN4CCOCC4)c(=O)c2cc1OC)-c1nc2c(cc1C3=O)OCO2
active: [2] 4.91% | [8] -29%
inactive: [1] 14.5% | [3] 16.4% | [5] 14% | [6] 15.6% | [7] 37.7% | [9] 32.1%

CC(C)C(=O)Nc1ccc(C(=O)NC(=S)Nc2ccc(C(=O)O)cc2)cc1
inactive: [1] 98.9% | [2] 79.5% | [3] 102% | [5] 99.9% | [6] 104% | [7] 110% | [9] 106% | [8] 96%

CC(C)(C)Nc1nc2cc(Cl)c(Cl)cc2nc1S(C)(=O)=O
inactive: [1] 31.3% | [3] 44.6% | [5] 58.8% | [6] 13.1% | [7] 42.2% | [9] 81.3%
active: [2] -29.7% | [8] -28.5%

COc1ccc(/C=C/C(=O)c2ccc(NC(=O)CN3C(=O)NC(C)(c4ccccc4)C3=O)cc2)cc1 (centres undefined)
active: [5] 4.86%
inactive: [1] 38.6% | [2] 71.6% | [3] 16.7% | [6] 12.8% | [7] 102% | [9] 49.3% | [8] 49.4%

Cc1ccc(C(C)C)cc1NC(=O)c1ccccc1O
inactive: [1] 22% | [3] 44.7% | [5] 40.2% | [6] 34.6% | [7] 47.5% | [9] 48.5% | [8] 40%
active: [2] -2.14%

CCN1CCN(c2ccc(NC(=O)Nc3ccc(-c4cc(C(=O)NC(C)C)c5ncccc5n4)cc3)cc2C(F)(F)F)CC1
active: [1] -66.5% | [2] -82.1% | [3] -92.9% | [5] -89.9% | [6] -94% | [7] -98.2% | [9] -83.7% | [8] -91.1%

Cc1ccc(-c2nc3ccc(C(=O)N=Nc4c(O)[nH]c5ccc(Cl)cc45)cc3[nH]2)cc1
active: [1] -4.44% | [2] -1.74% | [3] -61.5% | [5] -26.9% | [6] 0.963% | [7] -66.8% | [8] -75%

COc1ccc(-c2nc(S(=O)(=O)c3ccc(C)cc3)c(S(C)(=O)=O)o2)cc1
active: [1] -75.7% | [2] -12.5% | [3] -97.1% | [5] -53.1% | [6] -0.211% | [7] -87.6% | [9] -19% | [8] -92.9%

O=C(CSc1nnc(-c2c[nH]c3ccccc23)n1-c1ccccc1)Nc1ccc(C(=O)/C=C/c2cccc([N+](=O)[O-])c2)cc1
inactive: [1] 57.5% | [2] 93.5% | [3] 98.9% | [7] 62.7% | [9] 88.7% | [8] 75.4%
active: [5] -6.63% | [6] -54%

O=C(Nc1ccc(I)cc1F)c1cc(-c2ccc(F)cc2F)ccc1O
active: [1] -22.7% | [2] -12.5% | [3] 0.752% | [5] -12.8% | [7] 5.11% | [9] 6.39% | [8] -26.8%
inactive: [6] 17.2%

COc1ccc2[nH]c(O)c(N=NC(=O)c3cc(-c4ccc(C)cc4)nc4ccccc34)c2c1
inactive: [1] 69% | [3] 95.4% | [4] 107% | [5] 61% | [6] 78.1% | [7] 115% | [9] 95.1%

Cc1ccc(CSc2nc(Cl)c(C#N)c(-c3ccc(F)cc3)n2)cc1
inactive: [1] 31.3% | [2] 56.4% | [3] 99.7% | [5] 72.9% | [6] 59.3% | [7] 87.8% | [9] 72.2% | [8] 80.3%

Cc1ccc2nc(COc3ccc(C(=O)NNC(=S)NCCc4ccccc4)cc3)[nH]c2c1
inactive: [1] 74% | [2] 105% | [3] 98.5% | [5] 50.5% | [6] 57.3% | [7] 73.9% | [9] 63.4% | [8] 15.5%

NC(=Nc1ccc(OCCCCCCCCn2ccnn2)cc1)c1ccccc1
inactive: [1] 40% | [2] 56.6% | [4] 32.4% | [5] 13.8% | [7] 23.8% | [9] 18.2% | [8] 24%

CC(=O)Nc1ccc(-n2cnc3cc(-c4ccc(NS(C)(=O)=O)cc4)ccc32)cc1
inactive: [1] 63.2% | [2] 75.4% | [3] 51.7% | [5] 16.8% | [6] 33.9% | [7] 21.5% | [9] 39.8% | [8] 54.6%

C/C(=N\NC(N)=S)c1ccc(Nc2nc(SC(C)C)nc(-c3ccccc3)c2C#N)cc1
inactive: [1] 57.3% | [2] 28.5% | [3] 82.6% | [5] 64.2% | [6] 57.5% | [7] 59.2% | [9] 75.7% | [8] 28.2%

CC(C)Sc1nc(NC2CC2)c(C#N)c(-c2ccccc2)n1
inactive: [1] 92.7% | [2] 91.2% | [3] 98.6% | [5] 88.1% | [6] 46.7% | [7] 97% | [9] 94.7% | [8] 80.4% and 99.9%

O=c1[nH][nH]c(Nc2ccccc2)c1N=Nc1ccc(F)cc1
inactive: [1] 36.4% | [2] 65.3% | [3] 99.4% | [5] 13.9% | [6] 87% | [7] 92.6% | [9] 55.3% | [8] 27.8%

[2H]C([2H])([2H])Oc1ccc2ncc(C#Cc3cncc(C(=O)Nc4ccc(CN5CCN(C)CC5)c(C(F)(F)F)c4)c3)n2n1
active: [1] -24.5% | [2] -57.5% | [3] -67.2% | [5] -61% | [6] -29.5% | [7] -84.8% | [9] -94.1% | [8] -90.3%

COc1cc(NC(=O)c2cc(-c3ccc(F)cc3F)ccc2O)cc(OC)c1OC
inactive: [3] 36.2% | [5] 38.9% | [6] 42.5% | [7] 63.9% | [9] 29.8% | [8] 15%
active: [1] -10.1% | [2] 4.31%

COc1ccc(-c2ccc(/C=N/NC(=O)c3[nH]c4ccc(Br)cc4c3-c3ccccc3)s2)cc1
active: [5] 6.19%
inactive: [1] 72% | [2] 117% | [3] 107% | [6] 37.5% | [7] 112% | [8] 76.6%

COc1cc(OC(F)(F)F)ccc1C(=O)Nc1sc2c(c1C#N)CCC(=O)C2
active: [1] -4.87%
inactive: [3] 97.9% | [4] 31.6% | [5] 73.2% | [6] 40.7% | [7] 111% | [9] 88.1%

O=C(c1ccc(O)cc1)C1[C@H](c2ccccc2Br)[C@@H](c2ccccc2)NC12C(=O)Nc1ccc(Br)cc12 (some centres undefined)
inactive: [1] 61.7% | [2] 55.6% | [3] 33.8% | [6] 61.6% | [9] 18.4%
active: [5] 7.04% | [7] -13.8% | [8] -25.6%

Cc1ccc(NC(=O)NCn2c(=O)[nH]c3ccccc3c2=O)cc1
inactive: [1] 79.6% | [2] 115% | [3] 86.3% | [5] 72% | [6] 60.1% | [7] 102% | [9] 98.9% | [8] 84.1%

COc1ccc(-c2ccc(SCC(=O)Nc3ccc(C#N)cc3)nn2)cc1
inactive: [1] 79.5% | [2] 88.6% | [3] 98.8% | [5] 88.8% | [6] 87% | [7] 104% | [9] 99.9% | [8] 88.1%

COC1CC(Cn2cc(COc3ccc4ccc(=O)oc4c3)nn2)C(OCc2ccccc2)C(OCc2ccccc2)C1OCc1ccccc1 (centres undefined)
inactive: [1] 103% | [2] 122% | [3] 103% | [5] 84.8% | [6] 76.6% | [7] 121% | [9] 109% | [8] 93.4%

CCCn1c(O)c(N=Nc2nc(-c3cc4ccccc4oc3=O)cs2)c2cc(Br)ccc21
inactive: [1] 98.8% | [2] 113% | [3] 105% | [5] 90.4% | [6] 101% | [7] 99.1% | [9] 106% | [8] 94.8%

O=C1CCC(N2Cc3cc(NC(=O)COc4ccccc4)ccc3C2=O)C(=O)N1 (centres undefined)
active: [2] 4.38% | [8] -25.1%
inactive: [1] 49.2% | [3] 88.1% | [5] 70.3% | [6] 103% | [7] 83.5% | [9] 74.5%
